From PubChem BioAssay AID641 (Vanderbilt High Throughput Screening Facility, 2007) come the findings set out here.

Hit rate of the full screen: of about 58,000 compounds, about 3,400 (5.9%) were called active.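 The calls were made as follows: active = luminescence count or its row- and column-corrected plate score outside the 99.7% band of the plate's sample wells, on either side; inactive = the rest.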 The full list was thinned out, with actives kept by preference.

This experiment deals with D(1A) dopamine receptor (Homo sapiens) (UniProt P21728). The experiment can be described thus: D1 CRE-luciferase signal change, two-sided – cell-based, HEK293 D1, dopamine EC30, D1 allosteric modulator project, primary screen (AID 641). To be noted: dopamine EC30 potentiation, at 10 µM, actives deviate in either direction.
D(1A) dopamine receptor (Homo sapiens), sequence (P21728 whole entry, looked up): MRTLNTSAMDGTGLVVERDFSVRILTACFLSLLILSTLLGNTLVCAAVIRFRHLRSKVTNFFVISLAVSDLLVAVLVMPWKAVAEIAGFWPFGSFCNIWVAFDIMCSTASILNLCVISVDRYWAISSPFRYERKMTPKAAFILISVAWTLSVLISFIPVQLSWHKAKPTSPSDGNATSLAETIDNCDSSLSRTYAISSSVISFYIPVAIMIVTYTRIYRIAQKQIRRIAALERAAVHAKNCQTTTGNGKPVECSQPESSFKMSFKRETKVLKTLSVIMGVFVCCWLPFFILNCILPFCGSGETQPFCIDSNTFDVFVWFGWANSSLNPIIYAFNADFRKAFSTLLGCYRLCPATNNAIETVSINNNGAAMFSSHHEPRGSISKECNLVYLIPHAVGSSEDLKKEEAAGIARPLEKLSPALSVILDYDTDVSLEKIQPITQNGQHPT
For the compound `CC(=O)NCCc1ccc(S(=O)(=O)N(C)C2CCS(=O)(=O)C2)cc1` (stereo not given), the B-score was 1.13 (inactive).

On to `Cc1cc(C(=O)N2CCN(c3ccccn3)CC2)c(C)o1`, for which the B-score was -0.0773 (inactive). Turning to `CC1(C)CC(=O)c2cc(OCC(=O)NCC3CCCO3)ccc2O1` (stereo not given), the B-score is -0.0202 (inactive). Turning to `CCc1ccc(-c2nnn(Cc3nn[nH]n3)n2)cc1`, the B-score is -0.837 (inactive). With `CCSc1nc(C)nc2c1oc1ccccc12`, the B-score was 10.5 (active). As to `COCCNCCOCCOc1cccc(OC)c1`, the B-score was -0.824 (inactive). For `Cc1ccc(SCc2cc(=O)[nH]c(N3CCCCC3)n2)cc1` the value was 1.14 (inactive); for `CCOc1ccc(Cn2nnc(C(=O)NCc3ccccc3)c2N)cc1`, 0.835 (inactive); for `COc1ccc(C2N=C(N)N=C(N)N2c2ccccc2)cc1OC` (stereo not given), -3.55 (active). For `Cc1cccc(NC(=O)CSC(N)=O)c1C` the value was -0.0507 (inactive); for `COC(=O)c1cnn2c(C(F)(F)F)cc(-c3ccco3)nc12`, 1.18 (inactive); for `O=C(Nc1nc(-c2ccc3c(c2)OCO3)cs1)c1ccncc1`, -3.4 (active).

Regarding `Cc1ccc(S(=O)(=O)NC(C)C(=O)Nc2ccccc2C(=O)N2CCCC2)cc1` (stereo not given), the B-score was -1.42 (inactive).

In the case of `CCOC(=O)NC(C(F)(F)F)(C(F)(F)F)P(=O)(c1ccccc1)c1ccccc1`, the B-score was -0.00139 (inactive). For `N#CCCN1CCN(S(=O)(=O)c2ccc(S(=O)(=O)NC3CC3)cc2)CC1` the value was -0.0246 (inactive); for `O=C(NCCN1CCOCC1)c1ccc2c(c1)ncn2C1CCCC1`, -0.956 (inactive); for `O=S(N1CCCCCC1)C12CC3CC(CC(C3)C1)C2` (stereo not given), -1.48 (inactive). For the compound `O=C(CSc1ncccn1)NCCc1ccccc1`, the B-score was 0.879 (inactive). For `O=C(c1cccc(C(=O)N2CCc3ccccc32)n1)N1CCc2ccccc21` the value was 0.928 (inactive); for `Cc1ccc(-n2nc3c(c2NC(=O)CCC2CCCCC2)CS(=O)C3)cc1` (stereo not given), -0.56 (inactive); for `COc1ccc(C(=O)N2CCC(C(=O)Nc3cccc(C)c3)CC2)cc1OC`, -0.521 (inactive).

Turning to `Cc1ccc(C(c2nnnn2C(C)(C)C)N2CCc3ccccc3C2)cc1` (stereo not given), the B-score was -2.5 (active). For `O=P(O)(CN1CCCCC1)CN1CCCCC1`, the B-score is -0.0507 (inactive).

Consider `Cc1nc(-c2ccc(NC(=O)c3cccs3)cc2)cs1`, for which the B-score was -5.86 (active).

On to `c1c2c(cc3sc(N4CCCCC4)nc13)OCCO2`, for which the B-score was -4.94 (active).

For the compound `Brc1cccc(-c2nnc3n2CCC3)c1`, the B-score is 0.138 (inactive).

For `CCN(CC)CCN1C(=O)C(=O)/C(=C(/O)c2ccccc2)C1c1ccccc1F` (stereo not given), the B-score was 0.045 (inactive). Regarding `O=C(CCCn1c(=O)[nH]c2cc(Cl)ccc2c1=O)NCCN1CCN(c2ccccc2)CC1`, the B-score is -3.76 (active). With `c1coc(-c2nc3nc4ccccc4n3nc2-c2ccco2)c1`, the B-score was 2.64 (active). Regarding `CC(=O)CCS(=O)(=O)c1ccc(C)c(C)c1`, the B-score was 1.88 (inactive). As to `COc1ccc(-n2ncc3c(N4CCc5ccccc54)ncnc32)cc1`, the B-score is -3.03 (active). For `CCOc1ccc(NC(=O)Nc2cc(C)on2)cc1` the value was -0.142 (inactive); for `O=C(Nc1c(Cl)cccc1Cl)C1CCC1`, -0.785 (inactive). As to `N#CC1=C(N)Oc2cc(O)ccc2C1C1CCCCC1` (stereo not given), the B-score is -0.438 (inactive). For `CC(=O)NC(C)c1nc2ccccc2n1Cc1ccccc1F` (stereo not given) the value was 0.517 (inactive); for `O=C(NC1CCCCC1)C1CCCN(S(=O)(=O)c2cccs2)C1` (stereo not given), 0.0829 (inactive). For `O=C(CCN1C(=O)COc2ccccc21)NCCCN1CCN(c2ccc(F)cc2)CC1` the value was -2.68 (active); for `Cn1c(=O)[nH]c(=O)c2c1nc(N1CCCCCC1)n2CC(=O)c1ccccc1`, 0.0681 (inactive); for `Cc1cc2c(cc1C)NC(c1ccccn1)C1=C(CC(C)(C)CC1=O)N2` (stereo not given), -0.653 (inactive).

For the compound `Cc1cccn2c(=O)c3cc(C(=O)NCc4ccccn4)n(C)c3nc12`, the B-score is 0.762 (inactive). For `Cn1nc(-c2ccc(Cl)cc2)c2cc(C(=O)NCc3ccco3)sc21` the value was -0.605 (inactive).

As for `COc1ccc(-n2c(SC)nc(O)cc2=O)cc1`, the B-score was 0.0194 (inactive). On to `COc1ccc(-c2nnn(Cc3nc(N)nc(N4CCCCC4)n3)n2)cc1`, for which the B-score was 5 (active).

For the compound `CC1(C)CC(=O)NC=C(c2ccccc2)C1`, the B-score was -0.105 (inactive). For `Cc1cc(/C=N/n2cnnc2)c(C)n1-c1ccc2ncccc2c1` the value was -0.264 (inactive).

With `COc1ccc(OCC(=O)N2CCOCC2)cc1`, the B-score is 0.809 (inactive). Turning to `CCOC(=O)c1cc2n(c1C)-c1ccccc1C2=O`, the B-score is 4.61 (active). For `CCCn1c(C(O)c2ccc(OCC)cc2)nc2ccccc21` (stereo not given) the value was -0.886 (inactive); for `CCc1nc2ccccc2n(CCOCCOCCn2c(=O)c(CC)nc3ccccc32)c1=O`, 2.08 (inactive); for `CC(=O)NS(=O)(=O)c1ccccc1`, 0.0902 (inactive). As to `CCn1cc(C(=O)NCc2ccc3c(c2)OCO3)c2cc(OC)c(OC)cc2c1=O`, the B-score is 0.436 (inactive). For `Cc1cc(Nc2ccc(Br)cc2F)n2ncnc2n1` the value was -0.165 (inactive); for `c1ccc(-c2[nH]ncc2-c2nc3ccccc3[nH]2)cc1`, 0.738 (inactive). For `COc1nc(NCc2ccc(Cl)cc2)nc(OC)n1` the value was 6.81 (active); for `CCCCCn1c(SCCC(C)C)nc2c1c(=O)[nH]c(=O)n2C`, 0.151 (inactive); for `O=C(c1ccco1)N1CCN(c2cccc(Cl)c2)CC1`, -0.482 (inactive). For `Cn1c(-c2ccc(C(=O)c3ccccc3)s2)nc2ccccc21` the value was -0.58 (inactive); for `COc1ccc(-n2nnc3c(=O)n(CC(=O)OCc4ccccc4)cnc32)cc1`, -0.218 (inactive).

On to `O=P(c1cccs1)(c1cccs1)c1cccs1`, for which the B-score is -0.658 (inactive). As to `CC1Cc2ccccc2N1C(=O)Cn1cnc2ccccc2c1=O` (stereo not given), the B-score is -0.115 (inactive). For `CN(C)c1cc(N)c2ccccc2n1` (tested in a mixture with another compound) the value was -2.66 (inactive); for `CCSC1=C(C#N)C(=O)n2c1cc1c2CCCC1`, -0.914 (inactive); for `COC(=O)Cn1c(=NC(=O)CSCC(=O)Nc2cc(C)on2)sc2ccccc21`, -0.763 (inactive). For `CCn1cc(C(=O)N2CCN(Cc3ccc4c(c3)OCO4)CC2)c2cc(OC)c(OC)cc2c1=O` the value was -1.2 (inactive); for `CCS(=O)(=O)NCCc1ccc(OC)c(OC)c1`, 0.864 (inactive). Take `CCOC(=O)/C=c1\s/c(=C\c2ccccc2OC)c(=O)n1CC(=O)N1CCOCC1`: the B-score was 4.29 (active). For `CN1C(C)(C)CC(NC(=O)CCC(=O)NC2CC(C)(C)N(C)C(C)(C)C2)CC1(C)C` the value was 0.00629 (inactive).

`Cc1ccc(-c2noc(CSc3nnnn3-c3ccccc3)n2)cc1`: the B-score was 0.0126 (inactive).

With `COc1ccc(-c2noc(COc3ccc(Cl)c(C)c3)n2)cc1`, the B-score is -0.505 (inactive). `Cc1cccc(NC(=O)c2ccc3ccccc3n2)n1`: the B-score is 0.542 (inactive). Take `O=C(CN1C(=O)CSc2ncccc21)N1CCOCC1`: the B-score was -0.0289 (inactive). For `CCC(Sc1nncn1C)C(=O)Nc1nnc(-c2ccc(Cl)cc2)s1` (stereo not given) the value was 0.176 (inactive); for `COc1ccc(NC(=O)Nc2cccc3cccnc23)cc1`, -0.391 (inactive). For `Cc1ccc(-n2ncc3c2ncn2nc(-c4ccco4)nc32)c(C)c1` the value was 0.753 (inactive).

Consider `CCCC(C)n1[nH]c(=O)c2c(C)cc(C)nc21` (stereo not given), for which the B-score was 1.59 (inactive).

As for `O=C(O)c1cc(S(=O)(=O)N2CCCCCC2)c(Cl)cc1Cl`, the B-score was -0.949 (inactive). For `N#Cc1c(N)sc2c1CCN(C(=O)OCc1ccccc1)C2` the value was 5.84 (active); for `CN(C)CCNC(CC(=O)Nc1ccc(Cl)c(Cl)c1)C(=O)O` (stereo not given), 0.834 (inactive). For `c1ccc2[nH]c(-c3nc4ccccc4[nH]3)nc2c1` the value was -2.93 (active); for `CN1C(=O)CC(N2CCN(c3ccccn3)CC2)C1=O` (stereo not given), -0.0528 (inactive); for `CC(=O)N1CCc2cc(S(=O)(=O)Nc3ccccc3N3CCN(C)CC3)ccc21`, -0.699 (inactive).

`CCc1nnc(NC(=O)c2cccs2)s1`: the B-score is -1.13 (inactive). For `CC1C(c2ccccc2)=[N+]([O-])C2(CCCC2)N1O` (stereo not given) the value was 0.0193 (inactive). For `CCN(CC)C(=O)C1CCC(C)(C(=O)O)C1(C)C` (stereo not given) the value was -0.39 (inactive). For `CC(=O)Nc1cccc(Oc2cc(C#N)c(C#N)cc2N2CCOCC2)c1` the value was 10.6 (active); for `COc1ccc(-c2noc(-c3cccc(OC)c3OC)n2)cc1OC`, -0.715 (inactive). With `CCc1ccccc1N(CC(=O)NCCSCc1ccco1)S(C)(=O)=O`, the B-score was 0.0216 (inactive). For `COC(CCN(C)C)(c1ccccc1)c1ccccc1` the value was -0.765 (inactive); for `Fc1cc(F)c2nc(N3CCOCC3)sc2c1`, 0.966 (inactive); for `COc1ncnc2sc3c(c12)CCCC3`, 5.43 (active). For `Cc1nnc(NC(=O)CSc2nccn2-c2cccc(C)c2C)s1` the value was -0.587 (inactive); for `COc1ccc(Nc2cc(C)nc(-n3nc(C)cc3C)n2)cc1`, 7.36 (active). For `COCCNC(=O)COc1ccc(C)c(C)c1` the value was 0.751 (inactive); for `COc1cccc(N2C(=O)C3CCCN3C2c2ccc(F)cc2)c1` (stereo not given), 0.0389 (inactive). Consider `CCOC(=O)N1CCC(NC(=O)CCc2cn(C)c3ccccc23)CC1`, for which the B-score was 2.11 (inactive).

Consider `O=C(Nc1c(C(=O)N2CCCCC2)cnn1-c1ccccc1)c1ccco1`, for which the B-score is -0.19 (inactive).

With `CCOc1ccccc1C1CC(c2ccc(Cl)cc2)Nc2nc(N)nn21` (stereo not given), the B-score is 1.36 (inactive). For `c1ccc(CSc2nnc(-c3ccco3)c(-c3ccco3)n2)cc1` the value was 0.706 (inactive); for `OC(COc1cccc2ccccc12)CN1CCN(c2ccccn2)CC1` (stereo not given), -4.42 (active).

For `O=C(Nc1nc(-c2ccncc2)cs1)C1COc2ccccc2O1` (stereo not given), the B-score was 1.39 (inactive).
